# Bioassay records from PubChem BioAssay.
# Pf growth 96h: Primary qHTS for delayed death inhibitors of the malarial parasite plastid, 96 hour incubation | P. falciparum luciferase reporter growth, 96 h | Potency, µM (series often up to 28.7 µM), without a hit: at the highest dose activity change, negative = inhibition, actives largely listed as inhibitors | 320,000 tested, 6.9% active | AID 504834, 2011; active means well fitted inhibition curve with a large enough effect; inconclusive means small, poorly fitted or top-dose-only effect, or another doubt; inactive means no such curve, though single readings can be large or run the other way; further: potency means the concentration at half of the fitted maximal effect; on the % scale 0 is the no-effect control and ±100 the full control effect
#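 Readout is luminescence from an integrated firefly luciferase in P. falciparum. Red cells, 2% hematocrit and 0.05% parasitemia final, were cultured with compound through two parasite generations (96 hours) at 37 C, 5% CO2.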
# Pf growth 48h: Primary qHTS for delayed death inhibitors of the malarial parasite plastid, 48 hour incubation; P. falciparum luciferase growth in erythrocytes, 48 h; Potency, µM (doses to about 28.7 µM), without a hit: at the top dose activity change, negative = inhibition, hits mostly inhibitors; 310,000 tested, 5.9% active; active means well fitted inhibition curve with a large enough effect; inconclusive means small, poorly fitted or top-dose-only effect, or another doubt; inactive means no such curve, though single readings can be large or run the other way; further: potency means the concentration at half of the fitted maximal effect; on the % scale 0 is the no-effect control and ±100 the full control effect
#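 A one-generation exposure of luciferase-tagged malaria parasites in RPMI 1640/Albumax erythrocyte culture, 37 C and 5% CO2. Inhibition is inferred from decreased luminescence after adding detection reagent.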
# CHX counter: Cycloheximide Counterscreen for Small Molecule Inhibitors of Shiga Toxin. 300,000 tested, 12% active. cell reporter, cycloheximide protein synthesis inhibition counterscreen. max response, %; in the data active means max response mostly above about 13%, no sharp cut-off; inactive means mostly below about 14%; further: read at 38.3 µM for the half of the compounds with a filed dose; 0% is about no effect
# SARS PLP yeast: qHTS of Yeast-based Assay for SARS-CoV PLP | 330,000 tested, 0.19% active | S. cerevisiae expressing SARS-CoV PLpro, growth rescue | AID 485353, 2010 | Potency, µM (series often up to 32.9 µM), inactives show at the top dose activity, positive = growth rescue, hits mostly activators; further: potency means the concentration at half of the fitted maximal effect; 0% is about no effect; nearly all actives have a fitted effect of over 55% in size
# NS1 inh: qHTS Assay for Inhibitors of Influenza NS1 Protein Function | Potency, µM (series often up to 46.1 µM), for inactives: top-dose activity, positive = more growth | 270,000 tested, 0.4% active; further: potency means the concentration at half of the fitted maximal effect; actives are rising curves; nearly all actives have a fitted effect of over 50% in size
#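 In this qHTS, NS1 from influenza A is expressed in budding yeast, where it slows growth. Cells are switched from glucose to 2% galactose medium (pH 6.0, -URA), treated with compound, and growth recovery is read at OD600.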
# Shiga toxin inh: A qHTS for Small Molecule Inhibitors of Shiga Toxin | Vero cells, Shiga toxin protein synthesis inhibition reporter | inhibition, % at 38.7 µM | AID 2315, 2010 | 290,000 tested, 9.2% active; in the data active means inhibition mostly above about 28%, no sharp cut-off; inactive means mostly below about 43%; further: 0% is about no effect
# * hit, by the source's call; ? = inconclusive; . = no result given; [ ] = dose if it differs, or a comment. A selection: hits, their analogues and other compounds. The true share with any hit is near 21%. Unless noted, the call rests on the fitted dose curve.
SMILES,Pf growth 96h,Pf growth 48h,CHX counter,SARS PLP yeast,NS1 inh,Shiga toxin inh
C/C=C/c1ccc(OCCN2C(=O)NC(C)(C)C2=O)c(OC)c1,.,?,4,.,5%,12
CCn1cc(/C=N\NC(=O)c2ccccc2Cl)cn1,7%,13%,16,9%,3%,4
COc1ccc(NC(=O)N(Cc2cc3cc(OC)c(OC)cc3[nH]c2=O)CC2CCCO2)cc1 (stereo not drawn),18%,?,12*,-1%,-6%,14
CS(=O)(=O)Oc1ccc2c(c1)O/C(=C\C=C\c1ccccc1)C2=O,?,?,15*,-2%,-33%,36*
COC(=O)NNC(=S)Nc1ccc(Br)cc1,?,-2%[5.75 µM],2,0%,.,-8
O=C(CN1C(=O)/C(=C\c2cccc(Br)c2)Oc2ccccc21)NCC1CCCO1 (stereo not drawn),13µM*,?,-5,.,10%,22
Cn1c(CO)cnc1SCC(=O)c1ccc(Br)cc1,8%,18%,10,0%,.,44
COc1ccc2c(c1)O[C@@H](c1ccc3c(c1)OCO3)[C@H](OC(=O)Nc1cc(OC)c(OC)c(OC)c1)C2=O,?,13µM*,15*,4%,?,36*
CCN(CC)C(=O)C1CCN(C(=O)c2oc3ccc(C)cc3c2C)CC1,-21%,25%,17*,0%,-6%,16
Cc1cc(Nc2ccc(C)c(F)c2)n2ncnc2n1,34%,1.5µM*,-4,-5%,0%,-11
O=C(Nc1cccnc1)c1cc(-c2ccc(Cl)cc2)on1,91%,231%,40*,-3%,.,152*
Cc1cccc(NC(=O)c2ccc(F)c(S(=O)(=O)N3CCC4(CC3)OCCO4)c2)c1,-8%,?,34*,0%,-30%,28
Nc1c(Cl)cc(C2=NCCn3nc4cc(C(F)(F)F)ccc4c32)cc1Cl,?,?,.,1%,.,.
Cc1ccc[n+](CC(=O)Nc2nc3ccccc3s2)c1,?,48%,6,-1%,6%,28
CC(=O)c1ccc(O[C@@H]2O[C@H](CO)[C@@H](O)[C@H](O)[C@H]2O)cc1,.,.,.,-46%,.,.
COc1cccc(N2C(=NC(=O)CCc3ccccc3)SC3CS(=O)(=O)CC32)c1 (stereo not drawn),?,9%,-7,2%,6%,-2
CCOc1cccc2cc(C(C)=O)oc12,-10%,31%,-6,-6%,.,-5
COc1cc(OC)cc(C(=O)NNC(=O)NC2CCCCC2)c1,10µM*,-9%,-1,10%,4%,20
O=C(COc1ccc(Cl)cc1Cl)N(C1CCCCC1)C1CCS(=O)(=O)C1 (stereo not drawn),10µM*,?,.,-7%,.,.
Cc1ccc(NC(=O)CN(C)C(=O)c2cc(-c3ccco3)nc3ccccc23)cc1,?,10µM*,.,2%,.,.
CCCCn1c(N)c(N(C)C(=O)c2ccc(Br)o2)c(=O)[nH]c1=O,16%,4%,.,0%,.,.
O=C1C(Cl)=C(Nc2ccccc2O)C(=O)N1CCc1ccccc1,-11%,11%,30*,-76%,-9%,12
COc1ccc(C(=O)Nc2c(C)csc2C(=O)O)cc1,?,6%,0,0%,-2%,-19
Cc1ccc(CSc2nc3c(c(=O)[nH]c(=O)n3C)n2CCC(C)C)cc1,2.9µM*,.,-5,5%,5%,10
O=C(NCCN1CCOCC1)c1sc2cc(Cl)ccc2c1Cl,14%,51%,17*,-3%,-12%,45*
COc1cc2nc(Nc3ccc(C)c(Cl)c3)nc(N)c2cc1OC,41%,0.59µM*,11,-10%,-3%,20
CCO[C@H]1OC(C(=O)NCc2nc3ccccc3[nH]2)=C[C@@H](C)[C@@H]1CCCO,47%,49%,-1,2%,-2%,-10
O=c1[nH]c(Cc2ccccc2Cl)nc2ccccc12,9.3µM*,11%,8,2%,.,-3
COc1ccc2c(c1OC)C(=O)N1N=C(c3ccc(Br)cc3)CC21 (stereo not drawn),-98%,?,12,-60%,-8%,20
CN(CC(=O)Nc1ccc(Cl)c(C(F)(F)F)c1)C(=O)/C=C/c1ccco1,-1%,-7%,14,-19%,3%,37*
